# Measured values published in PubChem BioAssay (NCI).
# This is part of a sample that, as a whole, favours compounds with a hit. Of some 83,000 tested, about 20% had one in any assay.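 Cell lines were cultured in 96-well plates, exposed to a single compound concentration, and assessed for percent growth 48 hours later.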 Unmarked numbers belong to inactive results. Calls of active or inactive are those of the source. Rule for the calls: active = growth percent below 10; inactive = the rest.
# System: A549/ATCC NSCLC
# Assay: NCI-60 one-dose screen, 48 h (100 = growth as untreated, 0 = no growth, -100 = all killed)
# Settings: 10 µM unless noted
row,SMILES,growth
1,CCn1c(Cc2ccccc2Nc2c(Cl)cccc2Cl)nnc1SCC(=O)Nc1cccc(OC)c1,66.1%
2,COc1ccc2nc(C)cc(Sc3nc4ccccc4s3)c2c1,35.7%
3,COc1cnc2c(c1)C(=O)c1c-2n(CCCN2CCN(C)CC2)c(=O)c2cc(Cl)ccc12,37.7%
4,c1cn2cc(-c3ccc4ncn(C5CCCCC5)c4c3)nc(-c3ccc4c(c3)ncn4C3CCCCC3)c2n1,-44.9% (active)
5,CN1C(=O)N(C)C2C1NN=c1s/c(=C\c3ccc(C(F)(F)F)cc3)c(=O)n12 (stereo not given),31.9%
6,CN1C(=O)N(C)C2C1NN=c1s/c(=C\c3ccsc3)c(=O)n12 (stereo not given),42.2%
7,C/C(=N\Nc1ccc([N+](=O)[O-])cn1)c1ccc(N)cc1,96.1%
8,COc1ccccc1/C=N\Nc1ccc([N+](=O)[O-])cn1,105%
9,CCCCCCCCCCCCCCCCCC(=O)[O][Sn]([CH2]CCC)([CH2]CCC)[CH2]CCC,-84.1% (active)
10,C[C@H](NC(=O)c1snnc1C1CC1)c1c(F)cccc1Cl,101%
11,CC(C)c1cccc(C#N)c1,93.5%
12,CN1C(=O)N(C)C2C1NN=c1s/c(=C\c3ccc(Br)cc3)c(=O)n12 (stereo not given),38.8%
13,O=C1SCN(Cc2ccccc2)CN1Cc1ccccc1,99.1%
14,C[N+](C)(C)CC(=O)N/N=C\c1ccco1,98.1%
15,COc1cc(C2CC(c3ccc(Cl)cc3)=NN2C(C)=O)ccc1Oc1nc2c(c(=O)n(C)c(=O)n2C)n1C (stereo not given),59.7%
